Rows were chosen to be rich in hits. Some 11% of all compounds tested hit in one or more screens of this group.
ALDH1A1 block = ALDH1A1 (human) enzyme inhibition | P00352 | Purified ALDH1A1, NADH fluorescence, propionaldehyde substrate | Potency, µM (top dose mostly 75.3 µM), most hits filed as inhibitors | 220,000 tested, 7.3% active; active = well fitted inhibition curve with a large enough effect, not every such curve was filed as active; inconclusive = small, poorly fitted or top-dose-only effect, or another doubt; inactive = no such curve, though single readings can be large or run the other way
HPGD block = HPGD (human) dehydrogenase inhibition. Potency, µM, hits mostly inhibitors. P15428. purified HPGD, NADH fluorescence kinetic, PGE2 substrate. AID 894. 150,000 tested, 4.3% active; active = well fitted inhibition curve with a large enough effect, not every such curve was filed as active; inconclusive = small, poorly fitted or top-dose-only effect, or another doubt; inactive = no such curve, though single readings can be large or run the other way
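NADH formation kinetics: reaction with 30 uM PGE2 and 1 mM NAD+ (final), 20 nM enzyme, Tris-HCl pH 8 with Tween 20, after 15 min compound preincubation at room temperature. Fluorescence change, last versus first of five reads.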
HTT ATP protect = cytoprotection in Huntington HTT-Q103 PC12 cell model | PC12 HTT-Q103 induced, cytoprotection, ATP luminescence, 40 h | Potency, µM (highest dose often 56.4 µM), usual class: activators | 230,000 tested, 0.14% active; also: nearly all actives have a fitted effect of over 45% in size
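PC12 cells stably carrying ecdysone-inducible Htt exon 1 (Q103)–GFP were induced with 100 nM tebufenozide (final) alongside library compounds in a dose series. Cytoprotection was scored as retained ATP by ATPlite luminescence.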
CBFb-RUNX1 inh = inhibitors of human CBF-beta and RUNX1 interaction. AlphaScreen CBFb-His/RUNX1-biotin binding, biochemical. 230,000 tested, under 10 active. Potency, µM (series often up to 59.8 µM), usual class: inhibitors
Target sequence (Q01196 whole entry, looked up): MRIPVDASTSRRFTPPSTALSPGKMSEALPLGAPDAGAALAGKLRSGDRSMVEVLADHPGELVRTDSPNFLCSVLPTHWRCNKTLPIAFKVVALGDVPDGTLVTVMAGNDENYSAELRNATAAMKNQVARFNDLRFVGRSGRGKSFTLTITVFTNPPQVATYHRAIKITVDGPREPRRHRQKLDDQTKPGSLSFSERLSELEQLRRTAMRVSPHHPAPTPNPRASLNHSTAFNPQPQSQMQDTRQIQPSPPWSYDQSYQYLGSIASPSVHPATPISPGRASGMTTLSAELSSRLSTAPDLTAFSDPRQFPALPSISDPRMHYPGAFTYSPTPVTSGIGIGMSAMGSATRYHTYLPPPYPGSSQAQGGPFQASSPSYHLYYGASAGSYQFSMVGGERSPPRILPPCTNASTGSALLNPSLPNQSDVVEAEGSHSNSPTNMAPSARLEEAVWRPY
Target sequence (Q13951 whole entry, looked up): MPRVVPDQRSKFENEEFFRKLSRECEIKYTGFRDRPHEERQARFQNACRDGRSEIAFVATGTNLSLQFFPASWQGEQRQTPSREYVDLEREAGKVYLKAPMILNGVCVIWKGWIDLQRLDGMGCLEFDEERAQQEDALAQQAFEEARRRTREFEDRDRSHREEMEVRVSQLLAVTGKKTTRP
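Interaction loss through any mechanism counts as activity. Pre-formed complex of His-CBF-beta and biotin-RUNX1 (30 nM apiece) is incubated with compound 15 min, then with 50 ng nickel and 50 ng streptavidin beads for 90 min before AlphaScreen detection.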
HttQ103 aggreg = reduces HttQ103-GFP aggregates in PC12 cells. PC12 HttQ103-GFP aggregates, Acumen cytometry, 40 h. Potency, µM (highest dose often 46.1 µM), actives largely listed as inhibitors. 220,000 tested, 1.1% active. AID 1688; also: nearly all actives have a fitted effect of over 60% in size
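PC12 cells stably carrying ecdysone-inducible HTT exon 1 Q103–GFP were induced with tebufenozide (100 nM final) and treated with library compounds in titration. GFP aggregates in lysates were counted by laser scanning cytometry.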
PNC inhibitor = blocks assembly of the perinucleolar compartment | activity change (PNC), negative = inhibition, % at 10 µM | AID 2417 | 140,000 tested, 3.1% active | PC3M PTB-GFP, PNC prevalence imaging, 16 h; active compounds read low;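 active = readout at or below -70, meaning at least 70% loss of cells showing the perinucleolar compartment, a nuclear body marking cancer cells; inconclusive = readout between -30 and a set limit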
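Compounds are pinned in duplicate onto adhered PC3M cells stably expressing GFP-tagged PTB and incubated 16 h at 37 C. Cells are then fixed, nuclei stained with Hoechst, and PNC-positive cells counted.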
A number is an active result; [ ] = another dose, or the depositor's remark. Unless noted, calls follow the shape of the dose curve; as a rule, active = well fitted curve in the direction sought with a large enough effect; inconclusive = small, poorly fitted or top-dose-only effect, or another doubt; inactive = no such curve, though single readings can be large; an effect the other way counts as inactive or inconclusive.

Screening COc1ccc(C(=O)NNC(=S)NC(=O)c2cc(-c3ccccc3)nc3ccccc23)cc1 returned ALDH1A1 block inactive, HPGD block inactive, HTT ATP protect inconclusive, CBFb-RUNX1 inh inactive, HttQ103 aggreg 28µM and PNC inhibitor inactive.
Screening O=C(NCc1ccccc1)C1=C[C@@H](c2coc3ccccc3c2=O)C[C@@H](OCCCCO)O1 returned ALDH1A1 block inconclusive, HTT ATP protect inactive[10 µM], CBFb-RUNX1 inh inactive and HttQ103 aggreg inactive[9.22 µM].
For Cc1cccc2c1N(CCCOc1ccc(C(C)(C)C)cc1)C(=O)C2=O the results were ALDH1A1 block 0.089µM, HPGD block 8.9µM, HTT ATP protect inactive, CBFb-RUNX1 inh inactive, HttQ103 aggreg inactive and PNC inhibitor inconclusive.
For O=C(CO)[C@@H](O)C(O)[C@@H](O)CO (stereo partly drawn) the results were CBFb-RUNX1 inh inactive.
O=C(NCc1cccs1)c1ccc(N2CCCCC2)nc1 was read as ALDH1A1 block 13µM, HPGD block 16µM, HTT ATP protect inactive, CBFb-RUNX1 inh inactive, HttQ103 aggreg inactive and PNC inhibitor inactive.
Screening Oc1ccccc1-c1cc(-c2cccc(F)c2)n[nH]1 returned ALDH1A1 block inactive, HPGD block inactive, HTT ATP protect inactive, CBFb-RUNX1 inh inactive, HttQ103 aggreg inactive and PNC inhibitor inconclusive.
For Cc1cc(C)cc(-n2c(O)c(C=NC3CCS(=O)(=O)C3)c3ccccc3c2=O)c1 (stereo not drawn) the results were ALDH1A1 block inactive, HPGD block inactive, HTT ATP protect inactive, CBFb-RUNX1 inh inactive, HttQ103 aggreg inactive and PNC inhibitor inactive.
For CNC[C@H](O)[C@H](O)[C@H](O)[C@H](O)CO the results were ALDH1A1 block inactive, HPGD block inactive, HTT ATP protect inactive and CBFb-RUNX1 inh inactive.
For O=C(CNC(=O)c1ccc(Cl)cc1Cl)Nc1ccc(F)cc1 the results were HTT ATP protect inactive[10 µM], CBFb-RUNX1 inh inactive and HttQ103 aggreg inactive[9.22 µM].
Screening CCn1c(SCC(=O)N2CCCC2)nc2ccccc2c1=O returned ALDH1A1 block inactive, HPGD block inconclusive, HTT ATP protect inactive[10 µM], CBFb-RUNX1 inh inactive, HttQ103 aggreg inactive and PNC inhibitor inactive.
Screening O=C(C1=C(O)/C(=C/c2ccc(O)cc2)CCC1)C(F)(F)F returned ALDH1A1 block 0.0794µM, HPGD block inactive, HTT ATP protect inactive[1.9 µM], CBFb-RUNX1 inh inactive, HttQ103 aggreg inconclusive and PNC inhibitor inactive.
`CCCCN=C1NN=C(c2ccc3c(c2)OCCO3)CS1` gave ALDH1A1 block 10µM, HTT ATP protect inactive, CBFb-RUNX1 inh inactive and HttQ103 aggreg inactive.
Screening CC1CCN(C(=O)c2ccc(NC(=O)C3CCCO3)cc2)CC1 (stereo not drawn) returned ALDH1A1 block inconclusive, HPGD block 0.71µM, HTT ATP protect inactive, CBFb-RUNX1 inh inactive, HttQ103 aggreg inactive and PNC inhibitor inconclusive.
`CCCN(CCC)C(=O)CSc1nc2n[nH]c(C)c2c(=N)n1-c1ccc(OC)cc1` gave ALDH1A1 block inconclusive, HPGD block inactive, HTT ATP protect inactive, CBFb-RUNX1 inh inactive, HttQ103 aggreg inactive and PNC inhibitor inconclusive.
CCCCNC(C(=O)Nc1ccc(Cl)c([N+](=O)[O-])c1)c1ccccc1 (stereo not drawn) was read as ALDH1A1 block 5µM, HPGD block inactive, HTT ATP protect inactive[1.9 µM], CBFb-RUNX1 inh inactive, HttQ103 aggreg inactive and PNC inhibitor inactive.
For O=C(C1CCCN(S(=O)(=O)c2cccc3nonc23)C1)N1CCC(Cc2ccccc2)CC1 (stereo not drawn) the results were ALDH1A1 block inconclusive, HPGD block inactive, HTT ATP protect inactive, CBFb-RUNX1 inh inactive, HttQ103 aggreg 35µM and PNC inhibitor inactive.
OC[C@H]1O[C@@H](n2cnc3c(N[C@H]4C[C@H]5CC[C@@H]4C5)ncnc32)[C@H](O)[C@@H]1O was read as ALDH1A1 block inactive, HTT ATP protect inactive and CBFb-RUNX1 inh inactive.
For COC(=O)c1cc(S(=O)(=O)N2CCC(C)CC2)ccc1F the results were ALDH1A1 block 28.2µM, HPGD block inconclusive, HTT ATP protect inactive[0.074 µM], CBFb-RUNX1 inh inactive, HttQ103 aggreg inactive and PNC inhibitor inactive.
`Nc1[nH]n2c(=O)cc(-c3ccccc3)nc2c1N=Nc1ccc(S(N)(=O)=O)cc1` gave ALDH1A1 block inactive, HTT ATP protect inactive[10 µM], CBFb-RUNX1 inh inconclusive and HttQ103 aggreg inactive[9.22 µM].
CCCCCCC(=O)N(O)C1CC(=O)N(c2ccc(C)cc2)C1=O (stereo not drawn) was read as ALDH1A1 block 0.45µM, HPGD block 7.9µM, HTT ATP protect inactive, CBFb-RUNX1 inh inactive, HttQ103 aggreg inactive[9.22 µM] and PNC inhibitor inactive.
CN1CCN(Cc2nc3cccc4c3c([n+]2[O-])-c2ccccc2-4)CC1 was read as ALDH1A1 block inactive[13.5 µM], HPGD block inactive and HTT ATP protect inactive[10 µM].
Screening Cc1cc(NC(=O)CSc2nnc(-c3ccncc3)n2N)ccc1Br returned ALDH1A1 block inconclusive, HPGD block inactive, HTT ATP protect inactive, CBFb-RUNX1 inh inactive, HttQ103 aggreg inactive and PNC inhibitor -89.
CCCOc1ccc(CN(CCC#N)C(=S)NC(=O)c2ccccc2)cc1 was read as ALDH1A1 block inactive, HPGD block 28.2µM, HTT ATP protect inactive[10 µM], CBFb-RUNX1 inh inactive, HttQ103 aggreg inactive and PNC inhibitor inconclusive.
For O=C(/C=C/Sc1ccccc1)c1ccccc1 the results were ALDH1A1 block 7.9µM, HPGD block inconclusive, HTT ATP protect inactive, CBFb-RUNX1 inh inactive, HttQ103 aggreg inconclusive and PNC inhibitor inconclusive.
For Cc1cccc(-n2c(C)cc(/C=C3\NC(=O)NC3=O)c2C)c1 the results were HTT ATP protect inactive[10 µM], CBFb-RUNX1 inh inactive and HttQ103 aggreg inactive[9.22 µM].
COc1cccc(CS(=O)(=O)c2ccccc2)c1 was read as ALDH1A1 block inactive, HPGD block inactive, HTT ATP protect inconclusive and CBFb-RUNX1 inh inactive.
Screening O=C(NCc1ccccc1)C1=C[C@@H](c2ccccc2)C[C@@H](OCc2ccc(CO)cc2)O1 returned ALDH1A1 block 31.6µM, HTT ATP protect inactive[10 µM], CBFb-RUNX1 inh inactive and HttQ103 aggreg inactive[9.22 µM].
Screening COC(=O)[C@@]1(Cc2ccc(OC)cc2)[C@H]2c3cc(C(=O)N4CCCC4)n(CCc4ccc(O)c(OC)c4)c3C[C@H]2CN1C(=O)c1ccccc1 returned ALDH1A1 block inactive, HPGD block inactive, HTT ATP protect inactive and CBFb-RUNX1 inh inactive.
`CN(C(=O)c1cccc(COc2ccc(Cl)cc2Cl)c1)c1ccccc1` gave ALDH1A1 block inconclusive, HPGD block 18µM, HTT ATP protect inactive[10 µM], CBFb-RUNX1 inh inactive, HttQ103 aggreg inconclusive and PNC inhibitor inactive.
`O=S(=O)(c1cnc(Cl)c(Cl)c1)N1CCN(c2ncccn2)CC1` gave ALDH1A1 block 0.794µM, HTT ATP protect inactive[10 µM], CBFb-RUNX1 inh inactive and HttQ103 aggreg inactive[9.22 µM].

Compound activity: PubChem, National Center for Advancing Translational Sciences (NCATS)
